# High-throughput results: PubChem BioAssay, National Center for Advancing Translational Sciences (NCATS)
# KDM5B inhibitor = inhibitors of human KDM5B histone demethylase | Q9UGL1 | KDM5B demethylase, FDH-coupled NADH fluorescence (FDH is formaldehyde dehydrogenase) | Potency, µM (doses to about 57.7 µM), hits mostly inhibitors | 220,000 tested, 2.6% active; active means well fitted inhibition curve with a large enough effect; further: 0% is about no effect; nearly all actives have a fitted effect of over 70% in size
#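 Here, H3K4me3 peptide (12.5 µM in substrate mix) is demethylated by KDM5BΔAP, 200 nM final, after 10 min compound exposure. Formaldehyde product is coupled through FDH (0.25 U/mL in mix) to NADH fluorescence; 30-min ΔRFU feeds dose-response curves.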
# * hit, by the source's call; i = inactive. This excerpt belongs to a sample that is enriched for hits. Potency means the concentration at half of the fitted maximal effect.
SMILES,KDM5B inhibitor
CCCS(=O)(=O)N[C@@H]1CN(Cc2ccncc2)C[C@H]1CN(C)C,i
Cc1cc(C(C)(C)C)ccc1OC(=O)/C=C/c1cccs1,i
O=C(O)CCc1cc2n(n1)CCCN(C(=O)c1cc3c([nH]c1=O)CCC3)C2,28µM*
COCCN(Cc1nccs1)C(=O)c1cnc(-c2ccccn2)[nH]c1=O,11µM*
CCc1noc(-c2cccn3c(CNC(=O)c4cc(F)ccc4F)nnc23)n1,28µM*
O=C(O)CCNS(=O)(=O)c1cccc(C(=O)O)c1,i
CCCc1noc(-c2ccn3c(CNC(=O)c4ccc(C)c(C)c4)nnc3c2)n1,4.5µM*
Cc1nc2cc(F)ccc2cc1C(=O)N1CCN(c2ccccc2F)CC1,i
O=C(CCCc1c[nH]c2ccccc12)N1CCC(c2noc(COc3ccc(F)cc3)n2)CC1,i
Cc1c(-c2cccc(Cl)c2)nc2ccccc2c1C(=O)NC1CCCCCC1,i
CNC(=O)c1cc2cc(-c3c(C)noc3C)nc(-c3cnn(C)c3)c2o1,i
CCc1c(C)sc(NC(C)=O)c1C#N,i
CC(Oc1ccccc1)C(=O)N1CCCN(c2cc(-c3ccc(Cl)cc3)[nH]n2)CC1 (stereo unspecified),i
CN1CCC(N[C@H]2C[C@@H](Cc3cc(-c4ccc(F)cc4)on3)C2(C)C)CC1,i
CN1CCCC2(C1)CN(C)c1ccc(C(=O)Nc3ccc(F)cc3)cc12 (stereo unspecified),35µM*
COC[C@@H]1CCCN1Cc1cn(Cc2ccccc2)nc1-c1cc2ccccc2o1,i
C[S+](=O)([O-])N1CCn2cc(C(=O)NCc3ccc(Cl)nc3)nc2C1,i
CCn1c(CN(c2ccc(C)cc2)S(C)(=O)=O)nnc1SCC(=O)c1ccccc1,i
COc1ccc(C(=O)N2CCN(c3cc(C(F)(F)F)ncn3)CC2)cc1F,i
O=C(NCc1nnc2cc(-c3nc(C4CC4)no3)ccn12)c1ccncc1,28µM*
N#Cc1ccc(C(=O)Nc2ccccc2C(=O)NCCc2ccccc2)cc1,i
CCCc1nnc2sc(-c3ccc(OC)cc3)nn12,i
CC(C)C(=O)Nc1ccc2c(C(C(=O)O)N3CCN(C)CC3)c[nH]c2c1 (stereo unspecified),i
CSc1cccc(NC(=O)c2cc3c(N4CCCC4)nc(C)cn3n2)c1,i
O=C(O)CCC(=O)NCCN1CCCC1,i
SMILES,KDM5B inhibitor
Cc1noc(C)c1-c1cc2c(cc(C)n2C)c(-c2cnn(C)c2)n1,i
COc1cccc(OC)c1-c1c(-c2ccccc2)ncn1CCCSC,i
COCCNC(=O)c1ccc2c(c1)N(C)C(CC(=O)N1CCNC(=O)C1)CO2 (stereo unspecified),28µM*
Cc1ccc2c(c1)C(c1ccc(F)cc1)N(C(=O)CCc1ccccc1)CC(=O)N2 (stereo unspecified),i
COCc1cc(C)nc2sc3c(c12)NCN(c1cccc(OC)c1)C3=O,i
O=C(COc1ccccc1)Nc1cccn2nc(C3CCC3)nc12,i
COc1ccc(CC(=O)NC(c2cccs2)C(C)C)c(OC)c1OC (stereo unspecified),i
O=C(O)[C@H]1c2ccccc2C(=O)N(Cc2ccc(F)cc2)[C@H]1c1ccc(Cl)cc1,i
CC(C)(CNC(=O)C1(c2ccccc2)CC1)C(N)=O,i
COc1ccc(S(=O)(=O)Nc2nc3ccccc3nc2Nc2ccc(C)cc2)cc1,i
Cc1ccc(C(=O)NCc2nnc3cc(-c4nc(C5CC5)no4)ccn23)cc1C,28µM*
O=C(CCC1NC(=O)N(CCc2c[nH]c3ccc(F)cc23)C1=O)Nc1ccccc1 (stereo unspecified),i
CC(=O)NC1(C)CCCN(Cc2cccc(-c3c(C)noc3C)c2)C1 (stereo unspecified),i
Cc1cc(C(=O)NCC2Cn3cccc3CN2C)nn1C (stereo unspecified),25µM*
COc1ccccc1C(=O)Oc1ccc(F)cc1C(=O)/C=C/c1ccccc1Cl,i
FC(F)(F)c1c(C(F)(F)C(F)(F)F)nc2ccccc2c1Nc1ccccc1,i
CCCN1CCC(N(C)C(=O)NCc2ccccc2F)CC1,i
CCCCCCn1nc(C(=O)OCc2ccccc2)c2ccccc2c1=O,i
O=C(COc1ccc(Cl)cc1)NCCc1csc(-c2cccnc2)n1,i
Cc1ncc(-c2ccc(S(=O)(=O)Nc3ccc(F)cc3C)cc2)o1,i
CC(C)(C)NC(=O)CNc1nc(-c2ccncc2)nc2ccccc12,i
COCC(=O)N(C1CCOCC1)C1CCN(C(=O)c2ccc(F)cc2F)CC1,i
Cc1ccc(S(=O)(=O)NC[C@H]2O[C@@H](CC(=O)N3CCN(c4ccccn4)CC3)[C@H](O)[C@@H]2O)cc1,28µM*
